From PubChem BioAssay (NCI) come the findings set out here.

Some test systems named below: NCI-H23 lung; NCI-H226 lung; NCI-H322M lung; HOP-62 NSCLC; NCI-H460 lung; HOP-92 NSCLC; NCI-H522 lung; A549/ATCC NSCLC; 786-0 renal; DU-145 prostate; K-562 leukemia; MALME-3M melanoma; MDA-MB-231 breast; RXF 393 renal; SF-268 CNS; SF-295 CNS; SF-539 CNS; UACC-257 melanoma; M14 melanoma.
Assay in all cases: NCI-60 one-dose screen, 48 h (100 = growth as untreated, 0 = no growth, -100 = all killed)
Common to all, as to conditions: 10 µM unless noted

This is part of a sample that, as a whole, favours compounds with a hit. Of some 83,000 tested, about 20% had one in any assay.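 Step 1: grow cells in 96-well plates. Step 2: add test compound at a single concentration. Step 3: incubate 48 h. Step 4: record percent growth.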 Unmarked numbers belong to inactive results. The source made the active and inactive calls. The calls were made as follows: active = growth percent below 10; inactive = the rest.

In the case of `C=C1c2c(C)nn(-c3ccc(NC(C)=O)cc3)c2N(C)C23CC1C1(C)c4c(C)nn(-c5ccc(NC(C)=O)cc5)c4N(C)C(C)(CC12)C3` (configuration not stated), the growth in the test with NCI-H23 lung is 58.2%; in the test on NCI-H226 lung it was 47.2%; in the test with NCI-H322M lung it was 61.2%; in the test with HOP-62 NSCLC, 55.9%; with NCI-H460 lung, 8.58% (active); with HOP-92 NSCLC, 65%. The growth is 42.9% with NCI-H522 lung; 26.3% in the test with A549/ATCC NSCLC; 43.5% in the test with 786-0 renal; 46.8% in the test with DU-145 prostate; 14.9% in the test on K-562 leukemia; 71.1% in the test on MALME-3M melanoma. For the same compound, the growth was 48.4% in the test with MDA-MB-231 breast; 29.9% with RXF 393 renal; 43.8% in the test on SF-268 CNS; 35.6% in the test on SF-295 CNS; 63.1% with SF-539 CNS; 38.4% in the test with UACC-257 melanoma. In the test with M14 melanoma, the growth is 19.6%.
`NS(=O)(=O)Oc1ccc(-c2sc3cc(O)ccc3c2C(=O)c2ccc(OCCN3CCCCC3)cc2)cc1`: the growth was 88% in the test with NCI-H23 lung; 79% in the test with NCI-H226 lung; 90.6% in the test with NCI-H322M lung; 67% in the test with HOP-62 NSCLC; 20.3% with NCI-H460 lung; 60.4% with HOP-92 NSCLC. In addition, the growth in the test on NCI-H522 lung is 65.8%; in the test with A549/ATCC NSCLC, 33.4%; with 786-0 renal, 71.6%; in the test with DU-145 prostate, 51.2%; in the test with K-562 leukemia, 14.1%; in the test on MALME-3M melanoma it was 63.7%. The growth is 72% in the test with MDA-MB-231 breast; 66.8% in the test on RXF 393 renal; 68.4% in the test with SF-268 CNS; 48.1% in the test on SF-295 CNS; 62.8% in the test with SF-539 CNS; -44.2% (active) with UACC-257 melanoma. Besides, in the test with M14 melanoma, the growth was -17% (active).
With `CCCCCCN(CCCCCC)CC(O)c1cccc2ccc(Cl)cc12` (configuration not stated), the growth with NCI-H23 lung was 38.8%; in the test with NCI-H226 lung it was 85.6%; in the test on NCI-H322M lung it was 66.4%; in the test on HOP-62 NSCLC, 31.8%; in the test on NCI-H460 lung, 44%; in the test on HOP-92 NSCLC, 3.01% (active). In addition, the growth in the test with NCI-H522 lung is 38.1%; in the test on A549/ATCC NSCLC it was 67.2%; with 786-0 renal, 53.2%; with DU-145 prostate it was 61.8%; in the test with K-562 leukemia, 32.9%; in the test on MALME-3M melanoma it was 65.6%. The growth was 43.3% with MDA-MB-231 breast; 24.1% in the test on RXF 393 renal; 121% in the test with SF-268 CNS; 42% in the test on SF-295 CNS; 65.5% in the test with SF-539 CNS; 74.4% with UACC-257 melanoma. Besides, the growth with M14 melanoma was 63.3%.
Take `Cc1cc(NS(=O)(=O)c2ccccc2)c(OS(=O)(=O)c2ccccc2)cc1C`: the growth in the test on NCI-H23 lung is 98.6%; in the test on NCI-H226 lung, 101%; in the test on NCI-H322M lung it was 110%; in the test on HOP-62 NSCLC it was 105%; in the test with NCI-H460 lung it was 106%; with HOP-92 NSCLC it was 88.1%. The growth is 97.4% with NCI-H522 lung; 104% in the test with A549/ATCC NSCLC; 112% in the test on 786-0 renal; 120% in the test on DU-145 prostate; 88.8% with K-562 leukemia; 113% with MALME-3M melanoma. Also, the growth with MDA-MB-231 breast is 101%; in the test on RXF 393 renal, 111%; in the test on SF-268 CNS, 105%; in the test with SF-295 CNS, 113%; in the test with SF-539 CNS it was 98.5%; in the test with UACC-257 melanoma, 109%. Besides, the growth in the test with M14 melanoma was 96.8%.
For the compound `C=C1C(=O)O[C@H]2[C@H]1CC/C(COC(=O)/C=C/C(=O)NCc1ccc(Cn3c(=O)sn(-c4ccccc4)c3=O)cc1)=C\CC[C@@]1(C)O[C@@H]21`, the growth in the test on NCI-H23 lung is 49.7%; in the test on NCI-H226 lung it was 14.5%; in the test with NCI-H322M lung, 89.9%; in the test on HOP-62 NSCLC, 85.5%; with NCI-H460 lung, 91.9%; with HOP-92 NSCLC, -53.7% (active). Moreover, the growth is -80.1% (active) in the test with NCI-H522 lung; 80.2% with A549/ATCC NSCLC; -19.1% (active) in the test with 786-0 renal; 8.63% (active) in the test with DU-145 prostate; -0.361% (active) with K-562 leukemia; -57.8% (active) in the test on MALME-3M melanoma. Besides, the growth in the test on MDA-MB-231 breast was -39.9% (active); with RXF 393 renal, -86.6% (active); with SF-268 CNS, -6.21% (active); with SF-295 CNS, 100%; with SF-539 CNS, -39.1% (active); in the test with UACC-257 melanoma it was -11.4% (active). Further, the growth with M14 melanoma was -36% (active).
In the case of `NC(=Nc1ccc(N)cc1)C(N)=Nc1ccc(N)cc1`, the growth with NCI-H23 lung is 108%; in the test on NCI-H226 lung it was 94.4%; in the test with NCI-H322M lung, 105%; with HOP-62 NSCLC, 107%; in the test on NCI-H460 lung it was 106%; in the test with HOP-92 NSCLC, 112%. The growth in the test with NCI-H522 lung was 111%; in the test on A549/ATCC NSCLC, 68.4%; in the test on 786-0 renal, 99.6%; in the test on DU-145 prostate, 106%; with K-562 leukemia, 81.7%; in the test with MALME-3M melanoma, 135%. Moreover, the growth in the test on MDA-MB-231 breast was 93.5%; in the test on RXF 393 renal, 84.1%; in the test with SF-268 CNS, 104%; in the test with SF-295 CNS it was 111%; in the test on SF-539 CNS, 96.9%; in the test with UACC-257 melanoma it was 31.8%. Further, the growth with M14 melanoma is 99.7%.
On to `c1ccc2c(c1)nc(-n1ccnc1)c1nc3ccccc3n12`, for which the growth was 65.8% with NCI-H23 lung; 65.7% with NCI-H226 lung; 71.9% in the test with NCI-H322M lung; 47.9% in the test on HOP-62 NSCLC; 40.7% in the test on NCI-H460 lung; 80.9% in the test on HOP-92 NSCLC. Moreover, the growth in the test on NCI-H522 lung was 26.9%; in the test on A549/ATCC NSCLC, 54.3%; with 786-0 renal, 73.1%; with DU-145 prostate, 76.9%; in the test on K-562 leukemia it was 88.1%; in the test on MALME-3M melanoma it was 92.9%. Further, the growth is 72.3% in the test with MDA-MB-231 breast; 64.9% in the test on RXF 393 renal; 37.9% with SF-268 CNS; 83.7% in the test with SF-295 CNS; 66% in the test on SF-539 CNS; 82.3% with UACC-257 melanoma. In the test on M14 melanoma, the growth was 93.1%.
Turning to `Cc1ccc(/C(=N\N=C(N)N)c2ccccc2)cc1`, the growth in the test on NCI-H23 lung is 16.6%; with NCI-H226 lung, -4.14% (active); in the test with NCI-H322M lung, 56.6%; with HOP-62 NSCLC it was -30.4% (active); with NCI-H460 lung, 2.74% (active); in the test with HOP-92 NSCLC, 27.3%. For the same compound, the growth is -11.8% (active) with NCI-H522 lung; 16.9% in the test with A549/ATCC NSCLC; -70.3% (active) in the test on 786-0 renal; 10.4% with DU-145 prostate; 0.175% (active) in the test on K-562 leukemia; 61.8% with MALME-3M melanoma. Moreover, the growth in the test on MDA-MB-231 breast was 2.26% (active); in the test on RXF 393 renal it was 10.4%; in the test on SF-268 CNS, 36.1%; in the test with SF-295 CNS, 1.44% (active); in the test on SF-539 CNS it was -24.2% (active); with UACC-257 melanoma, 59%. The growth in the test with M14 melanoma is -43.5% (active).
